# CHRM1 PAM = positive allosteric modulators of human M1 muscarinic receptor | CHO-K1 hM1, Fluo-8 calcium fluorescence, ACh EC20; 0% = ACh EC20, 100% = maximal ACh | 0.088% of 360,000 active | activation, % at 3 µM | P11229; in the data active means activation above about 19%, passing the limit was not always enough
# Target sequence (P11229 whole entry, looked up): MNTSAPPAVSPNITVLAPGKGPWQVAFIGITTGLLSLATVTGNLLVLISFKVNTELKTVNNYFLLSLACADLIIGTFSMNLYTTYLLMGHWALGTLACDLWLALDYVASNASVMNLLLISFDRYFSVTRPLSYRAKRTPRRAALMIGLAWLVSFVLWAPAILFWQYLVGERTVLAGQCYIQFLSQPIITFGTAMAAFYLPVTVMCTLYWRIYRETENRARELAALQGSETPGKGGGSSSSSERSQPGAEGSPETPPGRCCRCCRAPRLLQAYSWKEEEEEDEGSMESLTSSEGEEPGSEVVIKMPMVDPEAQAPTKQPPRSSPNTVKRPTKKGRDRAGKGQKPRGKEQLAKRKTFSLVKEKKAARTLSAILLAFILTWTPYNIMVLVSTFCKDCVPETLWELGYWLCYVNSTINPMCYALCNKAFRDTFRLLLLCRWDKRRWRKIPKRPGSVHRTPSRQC
# M1 ag parental = nonselective activator or artifact in parental CHO-K1 cells; Fluo-8 calcium fluorescence; scaled to maximal ATP response, vehicle zero; activation, % at 3 µM; 0.48% of 360,000 active; AID 602248; in the data active means activation above about 15%;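 further: untransfected CHO-K1 host cells lacking M1 receptor as counterscreen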
# M1 ag = agonists of human M1 muscarinic receptor; P11229; CHO-K1 hM1, Fluo-8 calcium fluorescence, agonist mode; 0% DMSO, 100% acetylcholine EC100; activation, % at 3 µM; 0.33% of 360,000 active;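 active means activation above the run's mean compound activation plus 3 SD, cut at about 16% in these data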;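 further: peak over basal fluorescence ratio within a 140 s kinetic read after compound addition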
# CHO-K1 Ca antag = counter-screen for M1 antagonists: effect in parental CHO-K1 cells; ATP-induced calcium, Fluo-8 fluorescence; inhibition, % at 3 µM; 0.6% of 360,000 active; AID 602250;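 active means inhibition above a per-plate cutoff, the plate's mean sample inhibition plus 3 SD, cut at about 24% in these data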;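 further: 0% = DMSO plus EC80 ATP and 100% = DMSO alone without ATP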
# M1 antag = blocks human M1 muscarinic receptor | P11229 | CHO-K1 hM1, Fluo-8 calcium fluorescence, ACh EC80 antagonist | inhibition, % at 3 µM | 1.3% of 360,000 active | AID 588852;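 active means percent inhibition above its own plate's cutoff, namely the mean of that plate's compound wells plus 3 SD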;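 further: peak over basal fluorescence ratio during 140 s after agonist addition; 0% = ACh EC80 plus DMSO and 100% = DMSO alone without agonist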
# CHO-K1 Ca PAM = M1 PAM counterscreen hit in parental CHO-K1 cells; ATP EC20, Fluo-8 calcium fluorescence; 0% at ATP EC20, 100% at ATP max; activation, % at 3 µM; 0.02% of 360,000 active;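 active means activation above the run cutoff, the mean activation of all test compounds plus 3 SD, cut at about 40% in these data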;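 further: peak over basal fluorescence ratio in a 140 s read after ATP addition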
# * marks the source's active call; other numbers are inactive results; ! = not confirmed by another sample. Hits are enriched below; roughly 2.4% of the tested compounds scored in any of these assays.
SMILES,CHRM1 PAM,M1 ag parental,M1 ag,CHO-K1 Ca antag,M1 antag,CHO-K1 Ca PAM
CC1(C(=O)Nc2ccc3c(c2)OCO3)CCN1Cc1csc2ccccc12 (stereo unspecified),-23,0,6,-24,25,40*
CC(C)(C)c1ccc(NC(=O)Nc2ccc(F)cc2)cc1,-30,16*,-3,36*,49*,-5
COc1ccccc1/C=C/CN1CCCC(CO)(CCc2ccccc2)C1 (stereo unspecified),-18,1,-8,0,19,12
Clc1ccc2c(NCc3ccccc3)ccnc2c1,-9,17*,-5,5,-1,-1
Cc1ccc(S(=O)(=O)CCC(=O)NCCN2C(=O)S/C(=C\c3ccccc3)C2=O)cc1,-14,19*,1,13,17,0
CN(CC1CCCN(CCc2ccccc2F)C1)C(=O)c1cc2ccccc2o1 (stereo unspecified),-31,2,-9,-1,96*,11
CC1CCCN(S(=O)(=O)c2ccc(C(=O)Nc3nnc(C4CC4)o3)cc2)C1 (stereo unspecified),3,5,-2,25*,1,-12
C=CCNC(=O)/C(=C\C=C\c1ccccc1)NC(=O)c1ccccc1Cl,-12,5,-1,6,6,3
CC(C)C[C@@H](CNCC(=O)[C@H](Cc1c[nH]c2ccccc12)NC(=O)c1[nH]cnc1C(=O)N[C@@H](C)CN)NC(=O)c1nc[nH]c1C(=O)N[C@@H](CC(=O)O)C(=O)O,12,0,1,-4,-11,23
CCCCN1C(=O)CC(SC2CC(=O)N(CCCC)C2=O)C1=O (stereo unspecified),13,0,0,-11,-13,16
O=C1CCCC/C1=C/Nc1ccc2c(c1)OCO2,-7,0,-2,29*,8,-7
COc1ccc(OC(C)C(=O)N2CCc3ccccc3C2)cc1 (stereo unspecified),7,0,-1,25*,-4,-7
O=C(c1cncc(Br)c1)N1CCCc2ccccc21,5,0,0,11,-15,11
O=C(CN1CCc2cc3c(cc2C1)OCCCO3)Nc1ccc(S(=O)(=O)N2CCCC2)cc1,-22,3,-3,-15,50*,15
N#Cc1ccccc1S(=O)(=O)N1CCN(c2nc(-c3cccnc3)nc3ccccc23)CC1,-19,7,-2,11,50*,-4
CC(=O)Oc1ccc(C)cc1-n1nc2ccccc2n1,4,0,-2,24*,2,-5
CCOC(=O)c1[nH]c2cc3c(cc2c1CCCN1C(=O)c2ccccc2C1=O)OCCO3,4,0,-7,-5,-13,14
CCOC(=O)C1=C(O)CSC1=Nc1ccccc1,8,-1,-2,8,-7,1
Cc1ccc(S(=O)(=O)N2CCN(C(=O)CCc3nc4ccccc4c(=O)[nH]3)CC2)c(C)c1,5,1,-7,-5,-12,4
O=C(c1cc2ccccc2o1)N1CCC(N2CCC(C(=O)N3CCCC3)CC2)CC1,-10,-1,-14,24*,9,-16
Cn1cc(CN2CCCC(C(=O)c3ccc(-c4ccccc4)cc3)C2)cn1 (stereo unspecified),-13,3,-11,-15,-3,19
N#C/C(=C\c1ccc(O)cc1)C(=O)NCc1cccc(Cl)c1,10,17*,24*,-10,-12,3
O=P(CCCCCCCCCP(=O)(c1ccccc1)c1ccccc1)(c1ccccc1)c1ccccc1,-10,6,2,16,32*,-1
CC1CCC2C(=O)N(c3ccc(NC4CCN(Cc5ccccc5)CC4)c([N+](=O)[O-])c3)C(=O)C2C1 (stereo unspecified),-26,0,-8,-15,80*,23
C#CCOCCOCCOCCNc1nc(N2CCN(C(=O)CCCCCCCCCCNC(=O)[C@@H](CCSC)n3cc(CCO)nn3)CC2)nc(N2CCN(C(=O)CCCCCCCCCCNC(=O)[C@H](CO)n3cc(CCCCCN)nn3)CC2)n1,-4,1,-6,-9,7,11
SMILES,CHRM1 PAM,M1 ag parental,M1 ag,CHO-K1 Ca antag,M1 antag,CHO-K1 Ca PAM
O=C1c2ccccc2C(=O)N1c1ccc(S(=O)(=O)N2CCCCC2)cc1,11,3,-3,-15,-13,14
Cc1cc(-c2nnc(-c3cccc(Cl)c3)o2)no1,13,18*,6,2,-9,13
CC(C)C(=O)Nc1cccc(S(=O)(=O)NC2=NCCC2)c1,-1,0,-4,2,-10,-7
CN1CCC(CC(C(=O)N2CCCC2)(c2ccccc2)c2ccccc2)C1 (stereo unspecified),-27,1,-8,-7,61*,-17
CCN(CC)CCOC(=O)C(Cc1ccco1)Cc1cccc2ccccc12 (stereo unspecified),-25,6,-5,-5,59*,13
CN1CCN(S(=O)(=O)c2cccc(C(=O)N(Cc3nnc(-c4ccccc4Cl)o3)C3CC3)c2)CC1,5,17*,-1,4,-7,-3
O=[N+]([O-])c1cccc(CN2CCCCCC2)c1,8,0,-9,-4,-9,6
CN(C)C(CNC(=O)CCc1nc2cc(Cl)ccc2n(Cc2ccccc2)c1=O)c1ccccc1 (stereo unspecified),-23,1,-8,-12,27*,-1
CC(C)c1ccccc1NC(=O)COC(=O)c1c2c(nc3ccccc13)CCN(Cc1ccccc1)C2,-22,7,-5,21,37*,9
CN(CC(=O)Nc1ccc(Cl)c(C(F)(F)F)c1)CC(=O)NC1CCCCC1,-6,12,6,2,26*,0
CCCCCC(=O)Nc1ccc(N2CCN(CC)CC2)c(Cl)c1,-23,0,-7,-3,69*,16
O=C(CCc1ccccc1)Nc1ccnn1C1CCN(C/C=C/c2ccccc2)CC1,-2,2,0,-13,-6,10
CCCOc1ccc(-c2c(C(=O)N/N=C/c3ccc(C)cc3)nnn2-c2nonc2N)cc1,8,1,-3,-3,-14,12
COCC(C)n1c(SCc2nc(N)nc(Nc3ccccc3C)n2)nc2ccccc2c1=O (stereo unspecified),3,0,-4,-12,-17,22
O=[N+]([O-])c1cccnc1N1CCC(c2cc(-c3cccc(C(F)(F)F)c3)n[nH]2)CC1,-14,0,-7,6,22*,-4
CCOC(=O)CC1C(=O)NCCN1C(=O)c1ccc(Cl)c(Cl)c1 (stereo unspecified),2,4,-4,-14,-3,74*
Cc1ccccc1-n1nnnc1SCc1csc(-c2ccccc2)n1,-4,2,-2,3,3,13
O=c1[nH]ccc2c(O)cccc12,-10,0,27*,2,-22,7
O=c1[nH]nc(Cc2ccc(-c3cccc(Cl)c3)o2)c2ccccc12,-3,0,-3,24*,19,-9

# Screening results deposited in PubChem BioAssay by The Scripps Research Institute Molecular Screening Center.
